Laboratory results reported in PubChem BioAssay (NCI).
The panel holds about 83,000 compounds, 20% with a hit somewhere; the sample as a whole holds those more often.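 48-hour exposure, single concentration, 96-well plates; percent growth endpoint where 0 means no net growth. Active: below 10.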 Values without a mark were called inactive. Calls of active or inactive are those of the source.

test system: HL-60(TB) leukemia; test: NCI-60 one-dose screen, 48 h (100 = growth as untreated, 0 = no growth, -100 = all killed); settings: 10 µM unless noted

Q: For `CCOC(=O)CC(=O)c1c(C)cc(C)cc1C`, which growth is on record?
A: 90.8%

Q: Which growth does the source give for `Cc1ccc(C2=N[C@H]3CCC[C@@H]3N(c3ccccc3)C(C(Cl)Cl)=N2)cc1` here?
A: 93.2%

Q: How did the growth turn out when `Cc1ccc(/C=C(\C#N)n2nnc3cc(Cl)c(Cl)cc32)cc1` was run?
A: 1.4% (active)

Q: For `O=C1OCC/C1=C\OCCCO/C=C1\CCOC1=O`, which growth is on record?
A: 104%

Q: For `CCCCC(=O)OC1CCCCC1C` (centres undefined), which growth is on record?
A: 117%

Q: `O=C(N/N=C/c1ccccc1O)c1ccccc1Nc1ccnc(C(F)(F)F)c1` was tested. Which growth did it give?
A: 7.92% (active)

Q: `C[C@@]1(C(=O)Nc2ccc(F)nc2)CCCN1c1nc(Nc2cc(C3CC3)[nH]n2)c2cccn2n1` was tested. Which growth did it give?
A: 9.68% (active)

Q: `C/C1=C\CC[C@@]2(C)O[C@H]2[C@H]2OC(=O)C(CN3CCN(CC4C(=O)O[C@H]5[C@H]4CC/C(C)=C/CC[C@@]4(C)O[C@@H]54)CC3)[C@@H]2CC1` (some centres undefined) was tested. Which growth did it give?
A: 98.7%

Q: For `CCCCCCCCCCCCCC`, which growth is on record?
A: 87%

Q: `O=C1/C(=C/c2ccccc2)CN(C(=O)CCN2CCC(=NO)CC2)C/C1=C\c1ccccc1` was tested. Which growth did it give?
A: 5.03% (active)

Q: For `Clc1ccc(OCc2nc(-c3ccccc3)n[nH]2)c(Cl)c1`, which growth is on record?
A: 94.9%

Q: For `CSc1ccc2c(c1)C(N1CCN(C)CC1)Cc1ccccc1S2` (centres undefined), which growth is on record?
A: 52.7%

Q: `C=C(C)[C@@H]1CC[C@]2(c3nnc(-c4ccncc4)o3)CC[C@]3(C)[C@H](CC[C@@H]4[C@@]5(C)CCC(=O)NC(C)(C)[C@@H]5CC[C@]43C)[C@@H]12` was tested. Which growth did it give?
A: 115%

Q: Which growth does the source give for `O=[N+]([O-])c1ccc(N/N=C/c2ccccc2O)nc1` here?
A: 0.837% (active)
